A short description of test [1]: ACEA_ER_80hr: ACEA Biosciences xCELLigence Real-Time Cell Analysis on Estrogen Receptor Agonism for Proliferation (AID 2282667; active = hit-call score of the fitted dose curve at least 0.9, where 1 is the maximum). As to conditions: T47D proliferation, impedance (xCELLigence), 80 h. In outline:
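T-47D cells monitored by electrical impedance (xCELLigence) with compound present throughout; 80 h timepoint, positive-direction fitting versus DMSO. Eight-point 1:4 dilutions from 100 uM final, duplicate plates.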

Test [2] can be described thus: APR_HepG2_CellCycleArrest_24hr: Apredica 24-hour HepG2 Assay for Cell Cycle Arrest (AID 2282905).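 Note: cell cycle arrest scored as ratio of 2N to 4N nuclear DNA content.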 The following applies: imaging, actives raise or lower the signal. In outline:
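Cell cycle arrest is scored from nuclear DNA content measured by high-content imaging of Hoechst 33342-stained HepG2 cells following 24-hour treatment at ten concentrations up to 200 uM, with DMSO as baseline.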

Test [3] can be described thus: APR_HepG2_NuclearSize_24hr: Apredica 24-hour HepG2 Assay for Nuclear Size (AID 2282907). As to conditions: high-content imaging, actives raise or lower the signal. In outline: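 Compounds in DMSO (final 0.5%) were added to human HepG2 hepatoma cells at ten concentrations up to 200 uM for 24 hr. Fixed nuclei were stained with Hoechst 33342, and nuclear diameter was quantified from automated images.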

A short description of test [4]: APR_HepG2_CellLoss_24hr: Apredica 24-hour HepG2 Assay for Cell Loss (AID 2282908).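 For AC50: fit in both directions so a hit may be cell loss or gain.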 The following applies: high-content imaging. The gist of the method:
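Cell number is quantified by fluorescence imaging of Hoechst 33342-stained nuclei following dosing at 0.39–200 uM in 0.5% DMSO. Curves are fitted in both directions from the DMSO baseline.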

Test [5] is described as follows: APR_HepG2_MitoticArrest_24hr: Apredica 24-hour HepG2 Assay for Mitotic Arrest (AID 2282910). The following applies: high-content imaging, actives raise or lower the signal. In outline:
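Compounds are dosed onto HepG2 cells across ten concentrations up to 200 uM for 24 hr. Cells are then fixed in 3.7% formaldehyde, permeabilised, and labelled for phospho-histone H3 and nuclei; images are scored by cell cycle analysis and fitted bidirectionally relative to DMSO.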

Test [6] can be described thus: APR_HepG2_MitoMembPot_24hr: Apredica 24-hour HepG2 Assay for Mitochondrial Membrane Potential (AID 2282911). The following applies: imaging, actives raise or lower the signal. The gist of the method: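 HepG2 cells exposed 24 h to 0.39–200 uM compounds in duplicate, 0.5% v/v DMSO final. MitoTracker Red CMXRos 250 nM loaded 30 min before formaldehyde fixation; high-content imaging at 20x, bidirectional fit versus DMSO.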

Test [7] is described as follows: APR_HepG2_MitoMass_24hr: Apredica 24-hour HepG2 Assay for Mitochondrial Mass (AID 2282912). The following applies: high-content imaging, actives raise or lower the signal. In outline: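 The liver line HepG2 was dosed in duplicate across a 0.39–200 uM series, with final DMSO held at 0.5% v/v, and harvested at 24 hr. High-content imaging measured mitochondrial dye staining.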

Test [8] is described as follows: APR_HepG2_p53Act_24hr: Apredica 24-hour HepG2 Assay for p53 Activation (AID 2282913).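 Note: p53 protein immunofluorescence averaged per cell in HepG2 with Hoechst nuclei.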 The following applies: high-content imaging, actives raise or lower the signal. In outline:
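HepG2 cells exposed 24 h to compounds at 0.39–200 uM in duplicate, 0.5% v/v DMSO final; fixed, permeabilized, stained with anti-p53 antibody and Hoechst 33342; fluorescence imaging; bidirectional curve fit versus DMSO.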

The nature of test [9]: APR_HepG2_CellCycleArrest_72hr: Apredica 72-hour HepG2 Assay for Cell Cycle Arrest (AID 2282914). The following applies: high-content imaging, actives raise or lower the signal. The gist of the method:
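HepG2 cells exposed 72 h in duplicate to 0.39–200 uM compound, 0.5% DMSO final. Formaldehyde-fixed, Hoechst 33342-stained nuclei imaged at 20x, six fields per well; DNA content per valid cell quantified by cell-cycle image analysis, bidirectional fit versus DMSO.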

Test [10] is described as follows: APR_HepG2_CellLoss_72hr: Apredica 72-hour HepG2 Assay for Cell Loss (AID 2282915). As to conditions: high-content imaging. The gist of the method:
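Cell number comes from Hoechst 33342-labelled nuclei, imaged at 20x after 3.7% formaldehyde fixation. Dosing was 0.39–200 uM, ten concentrations in duplicate, 0.5% DMSO final, for 72 h. Bidirectional fit relative to DMSO baseline.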

A short description of test [11]: APR_HepG2_P-H2AX_72hr: Apredica 72-hour HepG2 Assay for H2AX Phosphorylation (AID 2282916).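 Note: phospho-histone H2A.x immunostain intensity per cell marking DNA damage.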 As to conditions: imaging, actives raise or lower the signal. In outline: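 Following 72 hr treatment with 0.39–200 uM compound, HepG2 cells were formaldehyde-fixed, permeabilized and stained for phospho-H2A.x; signal was measured by high-content imaging and fitted bidirectionally against DMSO controls.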

Test [12] is described as follows: APR_HepG2_MitoMembPot_72hr: Apredica 72-hour HepG2 Assay for Mitochondrial Membrane Potential (AID 2282917). As to conditions: imaging, actives raise or lower the signal. The gist of the method: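 Membrane potential read by MitoTracker Red CMXRos (250 nM, 30 min, pre-fixation) fluorescence imaging of HepG2 after 72 hr exposure. Ten concentrations, 0.39–200 uM, duplicate wells, 0.5% DMSO; fitted in both directions against DMSO baseline.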

The nature of test [13]: APR_HepG2_MitoticArrest_72hr: Apredica 72-hour HepG2 Assay for Mitotic Arrest (AID 2282918). The following applies: high-content imaging, actives raise or lower the signal. The gist of the method:
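HepG2 cells treated 72 h at 0.39–200 uM, 0.5% DMSO final; formaldehyde-fixed, stained with Hoechst 33342 and phospho-histone H3 antibody, imaged by high-content fluorescence; bidirectional fit versus DMSO.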

Test [14] in a line: APR_HepG2_MicrotubuleCSK_72hr: Apredica 72-hour HepG2 Assay for Microtubule CSK Stabilty (AID 2282919). The following applies: HepG2 microtubule cytoskeleton, high-content imaging, actives raise or lower the signal. In outline: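 Read-out is tubulin fluorescence intensity from high-content imaging of HepG2 cells, with nuclei identified by Hoechst 33342. Treatment lasts 72 h at 0.39–200 uM, and curves are fitted bidirectionally against the DMSO negative control.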

Test [15] can be described thus: APR_HepG2_P-H2AX_24hr: Apredica 24-hour HepG2 Assay for H2AX Phosphorylation (AID 2282920). As to conditions: high-content imaging, actives raise or lower the signal. The gist of the method: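 HepG2 cells dosed 24 h at 0.39–200 uM (10 points, duplicate, 0.5% DMSO final). Formaldehyde-fixed and permeabilized, then immunostained for phospho-H2A.x with Hoechst. Fluorescence quantified by high-content imaging, fitted bidirectionally versus DMSO.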

Test [16] can be described thus: APR_HepG2_StressKinase_72hr: Apredica 72-hour HepG2 Assay for Stress Kinase (AID 2282921). The following applies: HepG2 stress kinase (phospho-c-Jun) imaging, actives raise or lower the signal. The gist of the method:
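Fluorescence intensity of Cy3-tagged anti-phospho-c-Jun antibody, quantified per cell from Hoechst-defined nuclei across six images per well, served as the read-out following 72 h exposure (0.39–200 uM, 0.5% v/v DMSO).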

The nature of test [17]: APR_HepG2_p53Act_72hr: Apredica 72-hour HepG2 Assay for p53 Activation (AID 2282923).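 Note: average cellular p53 protein immunofluorescence intensity in HepG2 cells.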 The following applies: high-content imaging, actives raise or lower the signal. The gist of the method: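 HepG2 monolayers receive test compounds in duplicate at ten concentrations (0.39 through 200 uM) for 72 hr. They are then formaldehyde-fixed, antibody-labelled for p53, Hoechst-stained and imaged, with activity fitted bidirectionally versus DMSO.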

Test [18] can be described thus: APR_HepG2_MitoMass_72hr: Apredica 72-hour HepG2 Assay for Mitochondrial Mass (AID 2282924).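 Note: MitoTracker Red CMXRos stain intensity per cell imaged as mitochondrial mass.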 As to conditions: high-content imaging, actives raise or lower the signal. In outline:
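HepG2, 72 hr cmpd, 10 conc 0.39–200 uM in dup, DMSO 0.5% v/v. MitoTracker Red CMXRos 250 nM 30 min pre-fix; formaldehyde 3.7% fix 30 min RT. HCS imaging, gain/loss fit vs DMSO.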

The nature of test [19]: APR_HepG2_StressKinase_24hr: Apredica 24-hour HepG2 Assay for Stress Kinase (AID 2282922). As to conditions: HepG2 stress kinase (phospho-c-Jun) imaging, actives raise or lower the signal. The gist of the method:
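HepG2, 24 hr dosing, 0.39–200 uM in duplicate, 0.5% DMSO; formaldehyde fix (3.7%), 0.5% Triton X-100; anti-phospho-c-Jun + Cy3 secondary, Hoechst counterstain; ArrayScan imaging; bidirectional curve fit vs DMSO baseline.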

Several values for one entry are separate records, joined by “and”; a condition that tells them apart may be missing. Equal entries are not always repeated. Records with an inconclusive call do not appear. Activity calls are given as the source filed them. Rule for the calls, unless noted: active = hit-call score of the fitted dose curve at least 0.9, where 1 is the maximum; inactive = score below 0.9.

Our source for the outcome and AC50 values is PubChem BioAssay (EPA / NIEHS).

The AC50 is the midpoint of the concentration-response curve, whichever way the signal moves.

Consider `CCCCC[C@H](O)CC(=O)CCc1ccc(O)c(OC)c1`, for which the result in test [1], in test [2], in test [3], in [4], in test [5] and in test [6] was inactive. The compound was called inactive in test [7], in [8], in test [9], in [10], in test [11] and in [12]. Besides, the compound was called inactive in test [13], in test [14], in test [15], in test [16], in test [17] and in test [18].
For the compound `c1ccc2c(c1)Cc1ccccc1-2`, the outcome in test [1], in test [2], in test [3], in test [4], in test [5] and in test [6] was inactive. For the same compound, the compound was called inactive in test [7], in test [8], in test [9], in test [10], in test [11] and in test [12]. For the same compound, the outcome in test [13], in test [14], in [15], in [16], in test [19] and in [17] was inactive. Further, the call in test [18] was inactive.
As for `OC1CCCCC1`, the call in test [1], in test [2], in test [3], in test [4], in test [5] and in test [6] was inactive. Besides, the compound was classed as inactive in test [7], in [8], in test [9], in test [10], in test [11] and in test [12]. In addition, the compound was classed as inactive in test [13], in [14], in [15], in test [16], in test [19] and in test [17]. The result in [18] was inactive.
As to `CC#C[C@]1(O)CC[C@H]2[C@@H]3CCC4=CC(=O)CCC4=C3[C@@H](c3ccc(N(C)C)cc3)C[C@@]21C`, the AC50 in test [1] was 132 nM (active) and 56 nM (active) and 36.7 nM (active). Besides, the outcome in test [2], in test [3], in [4], in [5], in test [6] and in [7] was inactive. Moreover, the compound was called inactive in test [8], in test [9], in [10], in test [11], in [12] and in [13]. The compound was classed as inactive in [14], in test [15], in test [16], in test [19], in test [17] and in test [18].
As to `CC[C@H](C)[C@@H](C(=O)O)n1sc2ccccc2c1=O`, the compound was called inactive in [1], in [2], in test [3], in [4], in [5] and in test [7]. Moreover, the outcome in test [8], in [9], in test [10], in test [11], in test [12] and in test [13] was inactive. Moreover, the result in test [14], in [15], in [16], in test [17] and in test [18] was inactive. For the same compound, in test [6], the AC50 is 100 µM (active).
Take `NC(=O)N1C(=O)C(C(=O)c2cc(Cl)cs2)c2cc(F)c(Cl)cc21` (stereo unspecified): the call in [1], in test [2], in test [3], in test [6] and in test [12] was inactive. Moreover, the AC50 was 98.8 µM (active) in [4]; 84.7 µM (active) in test [5]; 107 µM (active) in test [7]; 105 µM (active) in test [8]; 96.9 µM (active) in [9]; 62.7 µM (active) in test [10]. The AC50 in [11] is 64.7 µM (active); in test [13], 47.7 µM (active); in [14], 39.2 µM (active); in test [15] it was 99.8 µM (active); in test [16], 67.4 µM (active); in test [17], 59 µM (active). Also, the AC50 in test [18] was 54.4 µM (active).
